The panel holds about 83,000 compounds, 20% with a hit somewhere; the sample as a whole holds those more often.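 How to read the values: 0–100, growth inhibition (40 = 60% inhibited); 0, no net growth; -100 to 0, cell death (-40 = 40% of starting cells died; -100 = all dead).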 Unmarked numbers belong to inactive results. Activity calls are given as the source filed them. Rule for the calls: active = growth percent below 10; inactive = the rest.

Drawing on PubChem BioAssay (NCI), this text covers growth for 13 compounds.

The assay concerns SK-MEL-2 melanoma. Description: NCI-60 one-dose screen, 48 h (100 = growth as untreated, 0 = no growth, -100 = all killed). The note with it: 10 µM unless noted.
Take `C#C[C@]1(O)CC[C@H]2[C@@H]3CC=C4c5sc(N(C)c6ccccc6)nc5CC[C@]4(C)[C@H]3CC[C@@]21C`: the growth is 85.8%.

Turning to `CC(=O)c1c([Si](C)(C)C)c2cc(C#N)ccn2c1C(=O)c1ccc(Br)cc1`, the growth was 89.4%.

As for `O=C(CSc1nc2ccccc2c(=O)n1-c1ccc(Cl)c(Cl)c1)Nc1ccc(S(=O)(=O)Nc2ccc(Cl)nn2)cc1`, the growth was 103%.

As for `C#CCN(C)CCCOc1ccc(NCc2ccc(/C=C/C(=O)NO)cc2)cc1Cl`, the growth was -6.42% (active).

For the compound `O=C(NNc1nc2cc(F)cc(F)c2n2cccc12)c1cccnn1`, the growth is 20.8%.

For `COc1ccc(/C(=N\NC(N)=S)c2ccc(Cl)cc2)cc1OC`, the growth is -23.8% (active).

Consider `COc1ccc(-c2c(C(N)=O)c(N)n(Cc3nc4ccccc4[nH]3)c(=O)c2C#N)c(OC)c1`, for which the growth is 99.2%.

`Cc1cc(Br)ccc1-n1cc(C#N)c(N)c1C(=O)c1ccc(Br)cc1`: the growth is 108%.

Consider `CN1CCN(Cc2ccc(NC(=O)c3cncc(C#Cc4cnc(N)nc4)c3)cc2C(F)(F)F)CC1`, for which the growth was -65.2% (active).

Turning to `CCOC(=O)c1c(NC(=O)c2ccc(C(F)(F)F)cc2)sc2c3c(ccc12)OCN(C)C3`, the growth is 72.8%.

For `O=C1CSC(c2cn(-c3ccccc3)nc2-c2ccc(Cl)cc2)N1c1ccccc1` (stereo not drawn), the growth was 112%.

On to `COc1ccc(-c2c3c(cn2Cc2cccc(OC)c2)-c2oncc2CCC3)cc1`, for which the growth was 96.2%.

`C#C[C@]1(O)CC[C@H]2[C@@H]3CC=C4c5sc(Nc6ccc(C)cn6)nc5CC[C@]4(C)[C@H]3CC[C@@]21C`: the growth was -25.1% (active).
